Assay outcomes: PubChem, ICCB-Longwood Screening Facility, Harvard Medical School
Vaccinia pol inh: vaccinia E9 polymerase processive synthesis inhibitors, primary screen, biochemical, absorbance; Vaccinia virus DNA polymerase (E9) processive complex; in vitro processive DNA synthesis, absorbance read-out; active compounds read low; normalized absorbance, % (concentration not given with the values); 46,000 compounds, 0.94% hits; in the data active = normalized absorbance mostly below about 85%, no sharp cut-off; inactive = mostly above about 86%
Of the large screens only hits and unclear results are named; the others gave an inactive call. The full list was thinned out, with hits kept by preference.

C[C@H](NC(=O)Cc1ncc(C(F)(F)F)cc1Cl)c1ccccc1	none
CN(C)c1ccc(C(=NO)c2ccc(N(C)C)cc2)cc1	none
O=C1Nc2ccccc2O/C1=C\c1ccccc1	none
[O-][n+]1ccccc1SC/C=C/c1ccccc1	none
Cc1nnsc1C(=O)N1CCN(C2c3ccccc3-c3ccccc32)CC1	none
Brc1ccc(-c2csnn2)cc1	none
CC1CCCCC1NC(=O)CCCn1ncn2c(cc3occc32)c1=O (stereo not drawn)	none
O=C(O)c1oc2ccccc2c1CSc1ccccn1	none
COc1cccc(C(Nc2ccccn2)c2c(C)[nH]c3ccccc23)c1 (stereo not drawn)	none
COc1cc(C=Nc2ccc(N=Cc3ccc(OC(C)=O)c(OC)c3)cc2)ccc1OC(C)=O	none
CN(C)/C=C/C=C1\N=C(c2ccccc2)OC1=O	none
O=C(O)c1ccccc1C(=O)N1CCN(C2c3ccccc3-c3ccccc32)CC1	Vaccinia pol inh 73.6
C[n+]1c2cc(N)ccc2cc2ccc(N)cc21	Vaccinia pol inh 10.5
CC(C)c1ccc(NC(=O)CN2C(=O)c3ccccc3Sc3ccc(C(=O)N4CCCC4)cc32)cc1	none
Cc1cccc2nc(=S)n(C(=O)c3ccc(F)cc3)n12	none
COc1ccc2c(C)cc(SCC(=O)Nc3ccccc3)nc2c1	none
O=C(NCC1OCCc2ccccc21)c1ccccc1Br (stereo not drawn)	none
Cc1c(C(=O)O)cc(-c2ccccc2)n1CCSCc1c(F)cccc1Cl	Vaccinia pol inh 81.6
C=CCn1c2ccccc2c2nc3ccccc3nc21	none
Cc1cc2c(cc1S(=O)(=O)NCC1CCCO1)OCC(=O)N2 (stereo not drawn)	none
CCOc1ccc(-c2nc(=S)[nH][nH]2)cc1	none
COc1ccc(S(=O)(=O)N2CCN=C2SC)cc1	none
Cc1c(-n2cc(C(=O)O)c(=O)c3c(F)c(F)c(F)c(F)c32)c(=O)n(-c2ccccc2)n1C	none
S=c1[nH]c2ccccc2n1Cc1ccccc1	Vaccinia pol inh 78
O=C(NCc1ccco1)c1cc2nc3c(c(C(F)(F)F)n2n1)CCc1ccccc1-3	none
O=c1cc(-c2ccccc2)oc2ccc(Cl)cc12	none
CCOC(=O)c1sc2nc(NC(C)=O)sc2c1C	none
O=C(COC(=O)c1ccc(I)cc1)NC1CCCCC1	none
CCCN(CCC)C(=O)c1sc2nc(-c3ccccc3)cn2c1C	none
COc1ccc2nc(N=C(N)N)nc(C)c2c1	Vaccinia pol inh 36.5
Cc1c(C(=O)N2CCCCCC2)sc2ncnc(N3CCN(c4ccccc4)CC3)c12	none
CN1C(=O)N(C)C(=O)C(C2CCC3OCC2O3)(C2CCC3OCC2O3)C1=O (stereo not drawn)	none
CCN(CC)CCOc1ccc2c(c1)C(=O)c1cc(OCCN(CC)CC)ccc1-2	Vaccinia pol inh 30
COc1ccc2nc(C)cc(SCC(=O)c3ccc(Cl)cc3)c2c1	none
CCN(CC)CCNc1ccc(CO)c2sc3ccccc3c(=O)c12	Vaccinia pol inh 60
Cc1cc(C)nc(N2Cc3ccccc3C2=N)n1	Vaccinia pol inh 69
Cc1ncc(CO)c2cc(C(=O)Nc3ccc(I)cc3)c(=O)oc12	none
Cc1ccc(C(=O)NCCc2cc3cc(C)c(C)cc3[nH]c2=O)cc1	none
O=C(NC1=NCCCCCN1)Nc1cccc(Cl)c1	none
Nc1cccc(C2=NCCN2)c1	none
O=C(O)CSc1ncnc2scc(-c3ccc(Br)cc3)c12	Vaccinia pol inh 68
c1ccc2sc(Cc3cn4ccccc4n3)nc2c1	none
Cc1cccc2cc(CN(Cc3ccccc3)C(=O)c3ccccc3)c(=O)[nH]c12	none
CC(C)CN1C(=O)N(c2ccccc2)C(n2oc(=O)n(-c3ccccc3)c2=O)C1(C)C (stereo not drawn)	none
CCOC(=O)N1CCC(N2C(=O)c3ccc(C(=O)O)cc3C2=O)CC1	none
CCC1CCCCN1C(=O)COC(=O)c1ccc(NC(C)=O)cc1 (stereo not drawn)	none
COc1ccc2c(c1)-c1ccccc1S(=O)(=O)N2C	none
CCCC(=O)Nc1ccc(-c2cn3ccccc3n2)cc1	none
COc1ccc2nc(SC(=O)c3ccccc3)nc(C)c2c1	none
c1ccc(Nc2nc3c(ccc4ccccc43)s2)cc1	none
COc1ccc2c(C)cc(SCC#N)nc2c1	Vaccinia pol inh 84
Cc1ccsc1C=Nc1c(F)c(F)c(F)c(F)c1F	none
Cc1ccc(Cn2cc(CCC(=O)N3CCc4ccccc43)c3ccccc32)cc1	none
CCOC(=O)C(C)n1nc(C)c2sc3ccccc3c2c1=O (stereo not drawn)	none
FC(F)(F)c1cc(C#CCN2CCCCC2)cc(C(F)(F)F)c1	none
C[n+]1c(/C=C/Nc2ccccc2)sc2ccccc21	Vaccinia pol inh 74.7
O=S(=O)(/C=C/c1ccccc1)Nc1ccccc1	none
COc1ccc(CSc2ncn[nH]2)cc1	none
